We go through 17 compounds from PubChem BioAssay AID463117 (University of Pittsburgh Molecular Library Screening Center, 2010).

The other results are listed elsewhere or left out. Activity calls are given as the source filed them.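 How the source made its calls: active means mean protection from necroptosis of at least 50% over duplicate tests; inactive means mean protection below 50%.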

A short description of this assay: rescue of L929 cells from caspase-blocker death – duplicate runs, confirmation (AID 463117).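 Further: 0% = cells with zVAD alone and 100% = vehicle cells without zVAD.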 As to conditions: L929 zVAD-induced necroptosis rescue, ATP luminescence, 24 h; at 10 µM; active compounds read high.
Consider `COc1ccc2nc(NC(=O)NC3CCCCC3)sc2c1`, for which the activation (protection from necroptosis) is 37.5% (inactive).

For `Cc1ccc(Nc2ccccc2N)cc1`, the activation (protection from necroptosis) is 5.52% (inactive).

Turning to `Cn1ccc(NC(=O)Nc2ccc(Cl)cc2)n1`, the activation (protection from necroptosis) is 28.3% (inactive).

Take `CC1CCCC(C)N1CCCNC(=O)c1cc2c(=O)n(C)c3ccccc3c2n1C` (configuration not stated): the activation (protection from necroptosis) is 37.3% (inactive).

Consider `CCN(CC)S(=O)(=O)c1ccc(NC(=O)c2cccnc2Cl)c(NC(=O)c2cccnc2Cl)c1`, for which the activation (protection from necroptosis) is 2.93% (inactive).

On to `Cc1[nH]c(=O)c(C(=O)/C=C/c2ccccc2)c2c1CCCC2`, for which the activation (protection from necroptosis) is 1.29% (inactive).

For `COc1cc(N=Cc2c(O)[nH]c3ccccc23)cc(OC)c1OC`, the activation (protection from necroptosis) was 72.9% (active).

In the case of `O=C(CSc1ccc([N+](=O)[O-])cn1)Nc1ccc(N2CCOCC2)c(Cl)c1`, the activation (protection from necroptosis) is 3.3% (inactive).

As for `COc1ccc(Nc2ncc(F)c(N3CCOCC3)n2)cc1`, the activation (protection from necroptosis) is 1.91% (inactive).

On to `C[C@@H]1C[C@@H]2O[C@H]2/C=C\C=C\C(=O)Cc2c(Cl)c(O)cc(O)c2C(=O)O1`, for which the activation (protection from necroptosis) is 76.5% (active).

As for `OCCCNc1nccc(-c2cc(Nc3cccc(Cl)c3)ncn2)n1`, the activation (protection from necroptosis) is 102% (active).

On to `Cc1cccc(NC(=O)Nc2ccc3c(c2)OCO3)n1`, for which the activation (protection from necroptosis) is -0.556% (inactive).

Consider `COc1cc(/C=N/Nc2nc3ccccc3s2)ccc1O`, for which the activation (protection from necroptosis) is 75.3% (active).

`Oc1ccc(/C=N/Nc2ccc(C(F)(F)F)cn2)cc1O`: the activation (protection from necroptosis) is 83.8% (active).

With `O=C(COc1cccc(-n2cnnn2)c1)NCCC1=CCCCC1`, the activation (protection from necroptosis) is 36.6% (inactive).

On to `COc1ccc(-n2cnc3cc(C(=O)NC4CCCC4)ccc32)cc1`, for which the activation (protection from necroptosis) was 62% (active).

With `CCOc1ccc(C(=O)Nc2nccs2)cc1[N+](=O)[O-]`, the activation (protection from necroptosis) was 1.6% (inactive).
